# Reference: PubChem BioAssay (Tox21)
# Results filed as inconclusive are left out. Some compounds were tested as several samples or in several runs, with calls that do not always agree. Active and inactive are the calls of the source. Calls follow the shape of the dose curve; as a rule, active = well fitted curve in the direction sought with a large enough effect in the repeat runs; inconclusive = weak or mixed curves; inactive = no such curve, though single readings can be large; an effect the other way counts as inactive or inconclusive.
# Biological target: Nuclear receptor subfamily 1 group I member 2 (Homo sapiens) (UniProt O75469)
# Experiment: CYP3A4 induction through human pregnane X receptor (PXR) by small molecules, qHTS assay (AID 1346984); also: nearly all actives have a fitted effect of over 40% in size
# Conditions: DPX-2 HepG2 PXR, CYP3A4-luciferin luminescence, 24 h; series mostly up to 46.1 µM
# In short: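 Human PXR activation is tracked via CYP3A4 promoter-luciferase in DPX-2 (HepG2) cells. Compounds treat cells for 24hr at 37C, and luminescence is read after One-Glo.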
# % is scaled to controls: 0 for no effect and ±100 for the full control effect; potency is read from the fitted curve at half-maximal effect.
row,SMILES,Potency
1,CC(C)N=C(N)/N=C(\N)Nc1ccc(Cl)cc1,inactive
2,C=C(c1ccc(C(=O)O)cc1)c1cc2c(cc1C)C(C)(C)CCC2(C)C,inactive
3,Cc1cccc(C)c1NC(=O)CN1CCN(CCCC(c2ccc(F)cc2)c2ccc(F)cc2)CC1,inactive
4,CN(Cc1cc(Br)cc(Br)c1N)C1CCCCC1,14.1 µM (active)
5,CC(CN(C)C)CN1c2ccccc2CCc2ccccc21 (centres undefined),8.91 µM (active)

# Biological target: Nuclear receptor subfamily 1 group I member 2 (Homo sapiens) (UniProt O75469)
# Experiment: Human pregnane X receptor (PXR) activation by small molecules, qHTS assay (AID 1346985); also: nearly all actives have a fitted effect of over 40% in size
# Conditions: DPX-2 HepG2 CYP3A4-luciferase, 24 h; series mostly up to 38.3 µM
# In short: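 DPX-2 cells (HepG2 co-transfected with a PXR response element and a CYP3A4-promoter luciferase construct) were seeded at 2,000 per well, rested 5 hr at 37C, then exposed to DMSO-dissolved compounds for 24 hr. Activation was read as luciferase luminescence.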
row,SMILES,Potency
1,COc1ccccc1OCCNCC(O)COc1cccc2[nH]c3ccccc3c12 (centres undefined),22.4 µM (active)
2,CC(C)N=C(N)/N=C(\N)Nc1ccc(Cl)cc1,inactive
3,C=C(c1ccc(C(=O)O)cc1)c1cc2c(cc1C)C(C)(C)CCC2(C)C,inactive
4,Cc1cccc(C)c1NC(=O)CN1CCN(CCCC(c2ccc(F)cc2)c2ccc(F)cc2)CC1,inactive
5,CN(Cc1cc(Br)cc(Br)c1N)C1CCCCC1,8.91 µM (active)

# Biological target: Cytochrome P450 2D6 (Homo sapiens) (UniProt P10635)
# Experiment: Cytochrome P450 Family 2 Subfamily D Member 6 (CYP2D6) small molecule antagonists: luciferase reporter qHTS assay (AID 1671196); also: nearly all actives have a fitted effect of over 50% in size
# Conditions: P450-Glo CYP2D6 enzyme assay, luciferin luminescence, 1 h; series mostly up to 115 µM
# In short: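 Quantitative HTS of Tox21 chemicals against CYP2D6 using a luminescent proluciferin substrate. After NADPH addition, 1 h room-temperature reaction; luminescence recorded 20 min post detection reagent.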
# Chain of Cytochrome P450 2D6 (Homo sapiens) (P10635 whole entry, looked up): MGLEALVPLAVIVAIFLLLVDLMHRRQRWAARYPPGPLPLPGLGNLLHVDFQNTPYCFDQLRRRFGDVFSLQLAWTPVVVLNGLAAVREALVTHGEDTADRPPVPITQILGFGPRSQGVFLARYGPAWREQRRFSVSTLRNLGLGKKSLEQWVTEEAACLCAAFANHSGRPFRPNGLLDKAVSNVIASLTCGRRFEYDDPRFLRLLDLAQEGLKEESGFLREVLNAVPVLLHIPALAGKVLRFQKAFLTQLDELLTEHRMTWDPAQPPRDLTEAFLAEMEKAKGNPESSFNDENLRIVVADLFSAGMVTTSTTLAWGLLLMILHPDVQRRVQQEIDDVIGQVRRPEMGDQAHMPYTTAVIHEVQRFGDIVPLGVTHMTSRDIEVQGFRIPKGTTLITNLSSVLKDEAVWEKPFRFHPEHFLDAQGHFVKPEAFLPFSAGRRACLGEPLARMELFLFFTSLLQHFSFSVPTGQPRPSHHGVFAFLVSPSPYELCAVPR
SMILES,Potency,"activity change, negative = inhibition"
COc1ccccc1OCCNCC(O)COc1cccc2[nH]c3ccccc3c12 (centres undefined),1.55 µM (active),
O=C(O)CCn1c2c(c3ccccc31)C[C@H](NS(=O)(=O)c1ccc(F)cc1)CC2,inactive,
C=CC(=O)OCC(O)COc1ccccc1 (centres undefined),inactive,
CCCOc1sc(C(=O)N2CCC(c3cc(CN)ccc3F)CC2)c(C)c1Br,18.3 µM (active),
CCN(CC)c1ccc(N)cc1,13 µM (active),
C=C/C=C/C=C/CCCCC,,-25.6% [at 23.6 µM] (inactive)
CCCCCCCCCCCCCOP(=O)(O)O,inactive,
CC(C)N=C(N)/N=C(\N)Nc1ccc(Cl)cc1,5.49 µM (active),
O=C1C=CC(=O)N1c1ccccc1,39.9 µM (active),
C=CC(C)C#N (centres undefined),inactive,
CCCCCCCC/C=C\CCCCCCCC(=O)OCCOC(=O)CCCCCCC/C=C\CCCCCCCC,46.5 µM (active),
C1CC(COCC2CO2)CCC1COCC1CO1 (centres undefined),inactive,
CCCCOC(=O)C(C)CC (centres undefined),inactive,
C=CC(=C)CCC=C(C)C,inactive,
CCCCCCCCCCCCCC[n+]1ccccc1,1.78 µM (active),
C[Si](C)(C)Cl,inactive,
C=CC(C)(CCC=C(C)C)OC(=O)/C=C/c1ccccc1 (centres undefined),inactive,
C=C(c1ccc(C(=O)O)cc1)c1cc2c(cc1C)C(C)(C)CCC2(C)C,inactive,
CCc1ccc(O)c(C(C)(C)C)c1,inactive,
Cc1cccc(C)c1NC(=O)CN1CCN(CCCC(c2ccc(F)cc2)c2ccc(F)cc2)CC1,2.45 µM (active),
CN(Cc1cc(Br)cc(Br)c1N)C1CCCCC1,0.0078 µM (active),
Cc1ccc2ccc3cccc4ccc1c2c34,63.2 µM (active),
CC(=O)Nc1ccc(O)cc1,32.9 µM (active) and inactive,
O=C1c2c(O)ccc([N+](=O)[O-])c2C(=O)c2c([N+](=O)[O-])ccc(O)c21,31.4 µM (active),
C=C1C(C)(C)[C@@]2(Cl)C(Cl)[C@]1(Cl)C(Cl)(Cl)C2(Cl)Cl (some centres undefined),31.1 µM (active),
CC(CN(C)C)CN1c2ccccc2CCc2ccccc21 (centres undefined),3.09 µM (active),

# Biological target: Cytochrome P450 2C19 (Homo sapiens) (UniProt P33261)
# Experiment: Cytochrome P450 Family 2 Subfamily C Member 19 (CYP2C19) small molecule antagonists: luciferase reporter qHTS assay (AID 1671197); also: nearly all actives have a fitted effect of over 65% in size
# Conditions: P450-Glo CYP2C19 enzyme, luciferin luminescence, 1 h; series mostly up to 115 µM
# In short: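 First, compounds are pinned into enzyme-substrate mix and held 10 min at room temperature. Second, NADPH regeneration solution is added and plates incubate 1 h at 37C. Third, detection reagent is added and luminescence read after 20 min.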
# Chain of Cytochrome P450 2C19 (Homo sapiens) (P33261 whole entry, looked up): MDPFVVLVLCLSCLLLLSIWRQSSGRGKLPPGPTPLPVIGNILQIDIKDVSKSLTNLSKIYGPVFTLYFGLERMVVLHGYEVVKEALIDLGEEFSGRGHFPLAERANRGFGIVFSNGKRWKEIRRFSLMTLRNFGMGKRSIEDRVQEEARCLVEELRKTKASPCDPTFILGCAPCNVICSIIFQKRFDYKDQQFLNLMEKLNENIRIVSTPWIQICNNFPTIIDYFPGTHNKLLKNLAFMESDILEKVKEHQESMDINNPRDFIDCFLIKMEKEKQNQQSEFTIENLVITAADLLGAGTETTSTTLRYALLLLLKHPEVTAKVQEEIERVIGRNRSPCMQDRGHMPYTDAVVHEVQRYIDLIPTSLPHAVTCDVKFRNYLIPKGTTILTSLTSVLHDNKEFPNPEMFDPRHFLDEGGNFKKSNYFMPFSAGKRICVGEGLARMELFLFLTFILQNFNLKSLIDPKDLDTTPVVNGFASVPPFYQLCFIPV
row,SMILES,Potency
1,COc1ccccc1OCCNCC(O)COc1cccc2[nH]c3ccccc3c12 (centres undefined),5.49 µM (active)
2,O=C(O)CCn1c2c(c3ccccc31)C[C@H](NS(=O)(=O)c1ccc(F)cc1)CC2,inactive
3,CCCOc1sc(C(=O)N2CCC(c3cc(CN)ccc3F)CC2)c(C)c1Br,3.66 µM (active)
4,CCN(CC)c1ccc(N)cc1,9.18 µM (active)
5,CCCCCCCCCCCCCOP(=O)(O)O,79.6 µM (active)
6,CC(C)N=C(N)/N=C(\N)Nc1ccc(Cl)cc1,15.5 µM (active)
7,O=C1C=CC(=O)N1c1ccccc1,20 µM (active)
8,CCCCCCCC/C=C\CCCCCCCC(=O)OCCOC(=O)CCCCCCC/C=C\CCCCCCCC,46.5 µM (active)
9,C=C(c1ccc(C(=O)O)cc1)c1cc2c(cc1C)C(C)(C)CCC2(C)C,inactive
10,CCc1ccc(O)c(C(C)(C)C)c1,17.8 µM (active)
11,Cc1cccc(C)c1NC(=O)CN1CCN(CCCC(c2ccc(F)cc2)c2ccc(F)cc2)CC1,43.6 µM (active)
12,Cc1ccc2ccc3cccc4ccc1c2c34,28.2 µM (active)
13,CCC(C)c1cc([N+](=O)[O-])cc([N+](=O)[O-])c1OC(=O)OC(C)C (centres undefined),11.2 µM (active)
14,CC(=O)Nc1ccc(O)cc1,inactive
15,O=C1c2c(O)ccc([N+](=O)[O-])c2C(=O)c2c([N+](=O)[O-])ccc(O)c21,12.5 µM (active)
16,C=C1C(C)(C)[C@@]2(Cl)C(Cl)[C@]1(Cl)C(Cl)(Cl)C2(Cl)Cl (some centres undefined),1.96 µM (active)

# Biological target: Cytochrome P450 2C9 (Homo sapiens) (UniProt P11712)
# Experiment: Cytochrome P450 Family 2 Subfamily C Member 9 (CYP2C9) small molecule antagonists: luciferase reporter qHTS assay (AID 1671198); also: nearly all actives have a fitted effect of over 50% in size
# Conditions: P450-Glo CYP2C9 enzyme assay, luciferin luminescence; series mostly up to 115 µM
# In short: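 Enzyme-substrate mix preincubated with compound 10 min at room temperature; reaction started with NADPH regeneration solution, 1 h 37C. Luminescent luciferin product read after 20 min detection reagent.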
# Chain of Cytochrome P450 2C9 (Homo sapiens) (P11712 whole entry, looked up): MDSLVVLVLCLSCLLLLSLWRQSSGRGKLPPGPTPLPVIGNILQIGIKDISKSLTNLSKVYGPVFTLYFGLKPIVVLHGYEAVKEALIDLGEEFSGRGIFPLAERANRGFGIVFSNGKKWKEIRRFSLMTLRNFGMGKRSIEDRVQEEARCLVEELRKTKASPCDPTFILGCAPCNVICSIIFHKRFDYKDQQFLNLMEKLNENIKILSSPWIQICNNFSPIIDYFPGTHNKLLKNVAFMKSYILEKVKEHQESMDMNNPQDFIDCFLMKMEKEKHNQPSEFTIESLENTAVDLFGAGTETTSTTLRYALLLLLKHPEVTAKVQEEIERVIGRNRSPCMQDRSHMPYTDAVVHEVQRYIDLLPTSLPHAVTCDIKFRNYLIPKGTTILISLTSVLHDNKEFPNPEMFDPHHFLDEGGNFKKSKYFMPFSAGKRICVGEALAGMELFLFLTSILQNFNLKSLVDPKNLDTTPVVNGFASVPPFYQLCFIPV
row,SMILES,Potency
1,Oc1ccc(-c2ccccc2)c(Cl)c1,35.6 µM (active)
2,O=C(O)CCn1c2c(c3ccccc31)C[C@H](NS(=O)(=O)c1ccc(F)cc1)CC2,17.4 µM (active)
3,c1cc(OCC2CO2)cc(OCC2CO2)c1 (centres undefined),39.6 µM (active)
4,CCCOc1sc(C(=O)N2CCC(c3cc(CN)ccc3F)CC2)c(C)c1Br,1.63 µM (active)
5,CCN(CC)c1ccc(N)cc1,23.1 µM (active)
6,C=C/C=C/C=C/CCCCC,16.9 µM (active)
7,O=C1C=CC(=O)N1c1ccccc1,28.3 µM (active)
8,C=CC(C)C#N (centres undefined),inactive
9,CCCCCCCC/C=C\CCCCCCCC(=O)OCCOC(=O)CCCCCCC/C=C\CCCCCCCC,14.7 µM (active)
10,CCCCOC(=O)C(C)CC (centres undefined),inactive
11,CSc1ccc2c(c1)N(CCC1CCCCN1C)c1ccccc1S2 (centres undefined),70.7 µM (active)
12,C[Si](C)(C)Cl,inactive
13,C=CC(C)(CCC=C(C)C)OC(=O)/C=C/c1ccccc1 (centres undefined),6.33 µM (active)
14,C=C(c1ccc(C(=O)O)cc1)c1cc2c(cc1C)C(C)(C)CCC2(C)C,27.5 µM (active)
15,CCc1ccc(O)c(C(C)(C)C)c1,31.7 µM (active)
16,Cc1ccc2ccc3cccc4ccc1c2c34,63.2 µM (active)
17,CCC(C)c1cc([N+](=O)[O-])cc([N+](=O)[O-])c1OC(=O)OC(C)C (centres undefined),35.6 µM (active)
18,CC(=O)Nc1ccc(O)cc1,inactive
19,O=C1c2c(O)ccc([N+](=O)[O-])c2C(=O)c2c([N+](=O)[O-])ccc(O)c21,28 µM (active)
20,COC(=O)[C@]1(C)CCC[C@@]2(C)[C@H]1CC=C1C=C(C(C)C)CC[C@@H]12,31.7 µM (active)
21,C=C1C(C)(C)[C@@]2(Cl)C(Cl)[C@]1(Cl)C(Cl)(Cl)C2(Cl)Cl (some centres undefined),13.9 µM (active)
22,CC(CN(C)C)CN1c2ccccc2CCc2ccccc21 (centres undefined),inactive
